The source made the active and inactive calls. How the source made its calls: active means hit-call score of the fitted dose curve at least 0.9, where 1 is the maximum; inactive means score below 0.9.

Holding throughout (conditions): mRNA level, 48 h; actives raise or lower the signal
Read-out in assay [1]: growth arrest and DNA damage 45 (GADD45A), GADD45A (gene 1647)
The experiment in a line: LTEA_HepaRG_GADD45A: Life Technologies and Expression Analysis (LTEA) Assay for growth arrest and DNA damage 45 (GADD45A) using HepaRG (AID 2283458). The procedure, abridged: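 Eight-point concentration-response in HepaRG cells: 48 h chemical exposure, 0.5% DMSO vehicle, top dose 100 uM. Normalized qRT-PCR mRNA readout with bidirectional fitting relative to DMSO.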

Read-out in assay [2]: Forkhead box O3 (FOXO3), FOXO3 (gene 2309)
The experiment in a line: LTEA_HepaRG_FOXO3: Life Technologies and Expression Analysis (LTEA) Assay for Forkhead box O3 (FOXO3) using HepaRG (AID 2283459). In short, it runs like this:
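qRT-PCR readout of FOXO3 transcript, normalized to three housekeeping genes (ACTB, GAPDH, POLR2A); gain or loss fitted against 0.5% DMSO vehicle. HepaRG cells, 48 h chemical exposure, 8-point half-log series, top 100 uM.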

Read-out in assay [3]: ABC Transporter (ABCB1), ABCB1 (gene 5243)
As to the kind of experiment: LTEA_HepaRG_ABCB1: Life Technologies and Expression Analysis (LTEA) Assay for ABC Transporter (ABCB1) using HepaRG (AID 2283460). The procedure, abridged: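 HepaRG, 48 h exposure, 8-pt half-log series from 100 uM, 0.5% DMSO vehicle, duplicates. Readout: ABCB1 transcript by Fluidigm TaqMan qRT-PCR, housekeeping-normalized; bidirectional curve fit vs DMSO baseline.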

Read-out in assay [4]: growth arrest and DNA damage 45 (GADD45B), GADD45B (gene 4616)
As to the kind of experiment: LTEA_HepaRG_GADD45B: Life Technologies and Expression Analysis (LTEA) Assay for growth arrest and DNA damage 45 (GADD45B) using HepaRG (AID 2283461). The procedure, abridged:
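HepaRG, ~100,000 cells/well, 48 h plating; serum-free induction medium; cpd 100 uM top, half-log x8, 0.5% DMSO, duplicate, 48 h; lysis in RLT, RNA isolation, qRT-PCR; norm ACTB/GAPDH/POLR2A; bidirectional fit vs DMSO.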

Read-out in assay [5]: ABC Transporter (ABCC3), ABCC3 (gene 8714)
The experiment in a line: LTEA_HepaRG_ABCC3: Life Technologies and Expression Analysis (LTEA) Assay for ABC Transporter (ABCC3) using HepaRG (AID 2283462). In short, it runs like this:
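Human HepaRG, 48 h dosing, 8-pt half-log series from 100 uM, 0.5% DMSO vehicle, duplicates. ABCC3 mRNA by TaqMan qRT-PCR, housekeeping-normalized; bidirectional curve fit vs DMSO.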

Read-out in assay [6]: ABC Transporter (ABCB11), ABCB11 (gene 8647)
The experiment in a line: LTEA_HepaRG_ABCB11: Life Technologies and Expression Analysis (LTEA) Assay for ABC Transporter (ABCB11) using HepaRG (AID 2283463). In short, it runs like this:
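HepaRG, 48 h exposure, 8-pt half-log CRC top 100 uM, 0.5% DMSO vehicle, duplicates. Readout: TaqMan qRT-PCR of ABCB11 mRNA, housekeeping-normalized (ACTB/GAPDH/POLR2A). Bidirectional fit vs DMSO baseline.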

Read-out in assay [7]: ABC Transporter (ABCC2), ABCC2 (gene 1244)
The experiment in a line: LTEA_HepaRG_ABCC2: Life Technologies and Expression Analysis (LTEA) Assay for ABC Transporter (ABCC2) using HepaRG (AID 2283464). The procedure, abridged: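 HepaRG, 48 h post-plating; serum-free induction medium; cpd 8-pt, 100 uM top, half-log, 0.5% DMSO, duplicate, 48 h. Readout: ABCC2 mRNA by qRT-PCR, norm. ACTB/GAPDH/POLR2A. Bidirectional fit vs DMSO baseline.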

Read-out in assay [8]: Peroxisomal acyl-coenzyme A oxidase 1 (ACOX1) gene, ACOX1 (gene 51)
The experiment in a line: LTEA_HepaRG_ACOX1: Life Technologies and Expression Analysis (LTEA) Assay for Peroxisomal acyl-coenzyme A oxidase 1 (ACOX1) gene using HepaRG (AID 2283467). In short, it runs like this:
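HepaRG, 48 h chemical exposure, 8-pt half-log series from 100 uM top, 0.5% DMSO vehicle, duplicates. Readout: ACOX1 mRNA by Fluidigm qRT-PCR, housekeeping-normalized; bidirectional fit vs DMSO baseline.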

Read-out in assay [9]: Alkaline Phosphatase, Placental (ALPP) gene, ALPP (gene 250)
As to the kind of experiment: LTEA_HepaRG_ALPP: Life Technologies and Expression Analysis (LTEA) Assay for Alkaline Phosphatase, Placental (ALPP) gene using HepaRG (AID 2283468).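 On AC50: differentiated human HepaRG liver cells in serum-free induction medium.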 In short, it runs like this:
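HepaRG, 48 h plating then 48 h dosing, serum-free induction medium, 0.5% DMSO. 8 conc, half-log, max 100 uM, duplicates. Endpoint: ALPP transcript by qRT-PCR, housekeeping-normalized; gain or loss fitted vs DMSO.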

Read-out in assay [10]: Bcl-2 (BAD) gene, BAD (gene 572)
The experiment in a line: LTEA_HepaRG_BAD: Life Technologies and Expression Analysis (LTEA) Assay for Bcl-2 (BAD) gene using HepaRG (AID 2283469). The procedure, abridged: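 HepaRG, 48 h exposure, 8-pt half-log curve from 100 uM in 0.5% DMSO, duplicates. Readout: TaqMan qRT-PCR for BAD mRNA, housekeeping-normalised (ACTB/GAPDH/POLR2A); gain or loss fitted against DMSO baseline.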

Read-out in assay [11]: Bcl-2 (BAX) gene, BAX (gene 581)
The experiment in a line: LTEA_HepaRG_BAX: Life Technologies and Expression Analysis (LTEA) Assay for Bcl-2 (BAX) gene using HepaRG (AID 2283470). The procedure, abridged: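 Human HepaRG cells treated in duplicate for 48 h across eight concentrations (max 100 uM, 0.5% DMSO); BAX expression measured by qRT-PCR.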

Read-out in assay [12]: adenosine kinase (ADK) gene, ADK (gene 132)
As to the kind of experiment: LTEA_HepaRG_ADK: Life Technologies and Expression Analysis (LTEA) Assay for adenosine kinase (ADK) gene using HepaRG (AID 2283471). The procedure, abridged: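 ADK expression quantified by qRT-PCR, normalised to three housekeeping genes, after 48 h exposure of HepaRG cells to eight concentrations (top 100 uM, half-log steps, duplicate, 0.5% DMSO). Up- or down-regulation fitted relative to vehicle.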

Read-out in assay [13]: Alpha-fetoprotein (AFP) gene, AFP (gene 174)
As to the kind of experiment: LTEA_HepaRG_AFP: Life Technologies and Expression Analysis (LTEA) Assay for Alpha-fetoprotein (AFP) gene using HepaRG (AID 2283472). In short, it runs like this: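 Measures AFP mRNA change in HepaRG after 48 h chemical exposure (8 half-log concentrations, highest 100 uM, 0.5% DMSO). Fold change relative to DMSO, fitted in both directions.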

Read-out in assay [14]: BCL2L11 (gene 10018)
As to the kind of experiment: LTEA_HepaRG_BCL2L11: Life Technologies and Expression Analysis (LTEA) Assay for Bcl-2 (BCL2L11) gene using HepaRG (AID 2283473). In short, it runs like this:
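Read-out is BCL2L11 transcript level by qRT-PCR, normalized to three housekeeping genes and fitted bidirectionally against 0.5% DMSO vehicle. HepaRG cells received chemicals for 48 h in serum-free induction medium, 100 uM down in half-log dilutions.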

Read-out in assay [15]: Apolipoprotein A-V (APOA5) gene, APOA5 (gene 116519)
The experiment in a line: LTEA_HepaRG_APOA5: Life Technologies and Expression Analysis (LTEA) Assay for Apolipoprotein A-V (APOA5) gene using HepaRG (AID 2283474). The procedure, abridged: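 Readout is APOA5 transcript level by qRT-PCR on Fluidigm dynamic arrays, normalized to three housekeeping genes. HepaRG cultures received chemicals for 48 h at up to 100 uM (half-log steps, 0.5% DMSO), with gain or loss scored relative to DMSO.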

Read-out in assay [16]: Apoptosis regulator Bcl-2 (Homo sapiens) (UniProt P10415)
The experiment in a line: LTEA_HepaRG_BCL2: Life Technologies and Expression Analysis (LTEA) Assay for Bcl-2 gene using HepaRG (AID 2283475). In short, it runs like this: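 Each chemical was tested in duplicate on HepaRG cultures held in serum-free induction medium for 48 h, highest concentration 100 uM with half-log dilutions. Transcript levels came from multiplexed qRT-PCR, normalised to housekeeping genes; activity was scored in either direction relative to DMSO.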

Read-out in assay [17]: Bcl-2 (BID) gene, BID (gene 637)
The experiment in a line: LTEA_HepaRG_BID: Life Technologies and Expression Analysis (LTEA) Assay for Bcl-2 (BID) gene using HepaRG (AID 2283476). The procedure, abridged:
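Assay used HepaRG hepatic cells treated 48 h in serum-free medium with half-log dilutions from 100 uM. Endpoint: BID mRNA, qRT-PCR, normalized to ACTB/GAPDH/POLR2A.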

Read-out in assay [18]: ATP-citrate lyase (ACLY), ACLY (gene 47)
The experiment in a line: LTEA_HepaRG_ACLY: Life Technologies and Expression Analysis (LTEA) Assay for ATP-citrate lyase (ACLY) using HepaRG (AID 2283466). The procedure, abridged: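 qRT-PCR readout of ACLY transcript after 48 h chemical treatment of HepaRG cells; expression normalized to three housekeeping genes. Eight-point half-log series, highest 100 uM, 0.5% DMSO vehicle. Gain or loss fitted against DMSO baseline.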

Read-out in assay [19]: Caspase-3 (Homo sapiens) (UniProt P42574)
As to the kind of experiment: LTEA_HepaRG_CASP3: Life Technologies and Expression Analysis (LTEA) Assay for cysteine-aspartic acid protease (CASP3) using HepaRG (AID 2283477). In short, it runs like this:
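Read-out is CASP3 mRNA level by TaqMan qRT-PCR in human HepaRG cells after 48 h chemical exposure. Eight half-log concentrations topping at 100 uM were tested in 0.5% DMSO; gain or loss was fitted relative to DMSO.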

Sequence of Apoptosis regulator Bcl-2 (Homo sapiens) (P10415 whole entry, looked up): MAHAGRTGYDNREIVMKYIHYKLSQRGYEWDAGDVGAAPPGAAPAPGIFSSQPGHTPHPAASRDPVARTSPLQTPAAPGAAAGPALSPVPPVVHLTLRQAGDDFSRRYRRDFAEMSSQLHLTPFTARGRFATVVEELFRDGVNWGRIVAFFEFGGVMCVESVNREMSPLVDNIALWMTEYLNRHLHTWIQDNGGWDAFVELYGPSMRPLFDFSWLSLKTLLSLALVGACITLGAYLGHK
Sequence of Caspase-3 (Homo sapiens) (P42574 whole entry, looked up): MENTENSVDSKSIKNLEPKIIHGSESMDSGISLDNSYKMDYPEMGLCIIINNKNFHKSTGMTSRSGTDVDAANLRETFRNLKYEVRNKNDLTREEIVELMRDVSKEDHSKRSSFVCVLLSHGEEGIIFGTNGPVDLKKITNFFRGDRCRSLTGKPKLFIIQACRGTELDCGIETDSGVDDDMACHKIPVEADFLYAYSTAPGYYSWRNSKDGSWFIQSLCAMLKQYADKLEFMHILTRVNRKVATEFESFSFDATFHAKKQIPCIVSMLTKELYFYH

Regarding `CCCCCCCCCC`, the call in assay [1], in assay [2], in [3], in [4], in assay [5] and in assay [6] was inactive. Moreover, the result in [7], in assay [8], in assay [9], in assay [10], in assay [11] and in assay [12] was inactive. Also, the call in [13], in assay [14], in assay [15], in [16] and in assay [17] was inactive.

Consider `NC(=O)NN=Cc1ccc([N+](=O)[O-])o1`, for which the outcome in [1], in [2], in assay [3], in assay [4], in assay [5] and in [6] was inactive. In addition, the molecule was classed as inactive in assay [18], in assay [8], in assay [11], in assay [12], in assay [13] and in assay [14]. Further, the molecule was called inactive in assay [15], in assay [16] and in assay [19]. Further, the AC50 – broadly, the midpoint of the concentration-response curve, whichever way the signal moves – in assay [7] was 50 µM (active); in assay [9], 0.468 µM (active); in assay [10] it was 0.381 µM (active); in assay [17] it was 0.267 µM (active).

In the case of `CCn1nc(C)c2c1C(=O)NCC(c1ccc(O)cc1)=N2`, the call in [1], in assay [2], in assay [3], in assay [4], in [5] and in assay [6] was inactive. For the same molecule, the result in assay [7], in assay [8], in assay [9], in assay [10], in assay [11] and in [12] was inactive. The call in assay [13], in [14], in assay [15], in assay [16], in assay [17] and in [19] was inactive.

On to `OC[C@H]1O[C@@H]2O[C@H]3[C@H](O)[C@@H](O)[C@@H](O[C@H]4[C@H](O)[C@@H](O)[C@@H](O[C@H]5[C@H](O)[C@@H](O)[C@@H](O[C@H]6[C@H](O)[C@@H](O)[C@@H](O[C@H]7[C@H](O)[C@@H](O)[C@@H](O[C@H]1[C@H](O)[C@H]2O)O[C@@H]7CO)O[C@@H]6CO)O[C@@H]5CO)O[C@@H]4CO)O[C@@H]3CO`, for which the molecule was called inactive in [1], in assay [2], in [3], in assay [4], in assay [5] and in [6]. Also, the outcome in assay [7], in [8], in assay [9], in assay [10], in [11] and in assay [12] was inactive. Besides, the result in assay [13], in assay [14], in [15], in assay [16], in [17] and in assay [19] was inactive.

For the molecule `CCCOc1ccc(S(=O)(=O)N2CCN(CC)CC2)cc1-c1nc2c(CC)n(Cc3ccccn3)nc2c(=O)[nH]1`, the result in assay [1], in assay [2], in [4], in [5], in assay [8] and in assay [10] was inactive. In addition, the outcome in [11], in assay [12], in assay [14], in assay [15], in assay [16] and in assay [17] was inactive. For the same molecule, the AC50 in assay [3] is 2.87 µM (active); in assay [6], 27.7 µM (active); in [7] it was 5.49 µM (active); in assay [9], 50 µM (active); in assay [13], 26.9 µM (active).

The record behind these values is PubChem BioAssay (EPA / NIEHS).
